Reference: PMC7862700, “An all-to-all approach to the identification of sequence-specific readers for epigenetic DNA modifications on cytosine”

Legend:
Assay in all cases: DAPPL (digital affinity profiling via proximity ligation, sequencing); 10 mM Tris-HCl pH 7.5, 50 mM NaCl, 1 mM DTT, 4% glycerol, room temperature, 30 min; GST-TFs on glutathione beads, 16-mer random dsDNA library, 0.1% formaldehyde crosslink after washing; high values mean tight binding
Conditions in all cases: protein: recombinant; tags: N-terminal GST; dsDNA, one strand shown
FLI1 = molecular target: T1, FLI1 (Homo sapiens, UniProt Q01543 1-452)
T1 sequence: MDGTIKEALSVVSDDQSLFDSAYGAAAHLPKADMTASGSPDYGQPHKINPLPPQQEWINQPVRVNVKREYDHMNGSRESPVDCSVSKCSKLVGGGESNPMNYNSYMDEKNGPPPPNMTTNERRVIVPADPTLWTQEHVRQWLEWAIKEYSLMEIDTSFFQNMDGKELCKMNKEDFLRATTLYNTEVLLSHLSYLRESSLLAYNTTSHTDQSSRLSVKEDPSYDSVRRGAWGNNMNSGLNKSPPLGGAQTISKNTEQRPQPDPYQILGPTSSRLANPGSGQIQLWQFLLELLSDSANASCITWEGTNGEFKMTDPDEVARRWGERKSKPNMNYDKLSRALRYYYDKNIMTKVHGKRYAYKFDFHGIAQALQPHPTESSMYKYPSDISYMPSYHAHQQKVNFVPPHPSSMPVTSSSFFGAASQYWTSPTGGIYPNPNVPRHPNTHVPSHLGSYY
How it was run: (§1)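 Binding signal is defined as a hexamer's read frequency for one factor over its frequency for the tag-only sample. To obtain reads, GST-fused human transcription factors were expressed in yeast, captured on glutathione beads, barcoded with DNA and pooled with that sample. Pools met 200 nmole of a 16-mer random double-stranded DNA library in Tris/NaCl/DTT/glycerol buffer for 30 min at room temperature before washing, 0.1% formaldehyde crosslinking, proximity ligation (BsaI/T4 ligase, 1 h, 37 °C), PCR and Illumina NextSeq500 sequencing.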

ELK1 = molecular target: T2, ELK1 (Homo sapiens, UniProt P19419 1-428)
T2 sequence: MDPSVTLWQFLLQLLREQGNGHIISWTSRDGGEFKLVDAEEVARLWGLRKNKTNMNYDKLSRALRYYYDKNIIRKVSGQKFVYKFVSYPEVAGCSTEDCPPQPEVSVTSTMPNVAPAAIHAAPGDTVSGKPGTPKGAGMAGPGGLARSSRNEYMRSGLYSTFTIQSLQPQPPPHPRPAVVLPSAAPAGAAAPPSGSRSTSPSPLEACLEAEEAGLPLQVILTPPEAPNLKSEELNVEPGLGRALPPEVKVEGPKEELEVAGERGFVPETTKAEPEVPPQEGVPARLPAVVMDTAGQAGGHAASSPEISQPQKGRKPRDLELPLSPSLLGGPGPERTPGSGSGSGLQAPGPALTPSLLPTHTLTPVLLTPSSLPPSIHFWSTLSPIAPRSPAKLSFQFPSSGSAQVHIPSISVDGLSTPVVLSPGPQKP
How it was run: as §1

GABPA = molecular target: T3, GABPA (Homo sapiens, UniProt Q06546 1-454)
T3 sequence: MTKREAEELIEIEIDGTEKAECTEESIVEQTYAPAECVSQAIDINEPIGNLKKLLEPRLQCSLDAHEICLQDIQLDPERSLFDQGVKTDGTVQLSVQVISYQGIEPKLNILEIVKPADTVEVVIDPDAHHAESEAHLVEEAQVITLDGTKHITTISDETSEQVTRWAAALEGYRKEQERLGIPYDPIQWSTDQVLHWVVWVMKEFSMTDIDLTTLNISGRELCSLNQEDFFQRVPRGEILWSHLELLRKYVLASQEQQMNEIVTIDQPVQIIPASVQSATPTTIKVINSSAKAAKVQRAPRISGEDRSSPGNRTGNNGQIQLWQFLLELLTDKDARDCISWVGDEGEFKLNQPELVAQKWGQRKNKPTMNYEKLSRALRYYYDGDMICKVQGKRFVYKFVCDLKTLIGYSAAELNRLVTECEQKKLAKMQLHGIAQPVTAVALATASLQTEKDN
How it was run: as §1

SPIB = SPIB (Homo sapiens, UniProt Q01892 1-262)
How it was run: as §1

ELK3 = molecular target: T4, ELK3 (Homo sapiens, UniProt P41970 1-407)
T4 sequence: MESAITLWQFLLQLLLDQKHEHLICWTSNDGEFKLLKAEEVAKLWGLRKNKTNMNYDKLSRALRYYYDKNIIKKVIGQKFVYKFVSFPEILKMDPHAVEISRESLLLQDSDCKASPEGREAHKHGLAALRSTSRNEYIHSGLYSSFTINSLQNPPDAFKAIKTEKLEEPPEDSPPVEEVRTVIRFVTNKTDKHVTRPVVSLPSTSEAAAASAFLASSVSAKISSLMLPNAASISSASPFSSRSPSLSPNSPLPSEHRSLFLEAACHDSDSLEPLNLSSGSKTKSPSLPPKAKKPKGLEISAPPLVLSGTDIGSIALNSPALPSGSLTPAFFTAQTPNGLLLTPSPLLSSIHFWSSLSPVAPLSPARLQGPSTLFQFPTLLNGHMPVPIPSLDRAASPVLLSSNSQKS
How it was run: as §1

FEV = molecular target: T5, FEV (Homo sapiens, UniProt Q99581 1-238)
T5 sequence: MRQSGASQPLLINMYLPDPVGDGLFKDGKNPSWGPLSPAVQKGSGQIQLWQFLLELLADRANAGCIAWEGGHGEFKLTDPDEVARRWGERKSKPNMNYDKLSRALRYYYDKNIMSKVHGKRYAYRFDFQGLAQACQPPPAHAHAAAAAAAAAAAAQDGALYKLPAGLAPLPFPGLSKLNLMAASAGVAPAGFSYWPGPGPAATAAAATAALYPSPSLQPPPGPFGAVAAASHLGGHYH
How it was run: as §1

ELF4 = ELF4 (Homo sapiens, UniProt Q99607 1-663)
How it was run: as §1

ELK4 = molecular target: T6, ELK4 (Homo sapiens, UniProt P28324-2 1-405)
T6 sequence: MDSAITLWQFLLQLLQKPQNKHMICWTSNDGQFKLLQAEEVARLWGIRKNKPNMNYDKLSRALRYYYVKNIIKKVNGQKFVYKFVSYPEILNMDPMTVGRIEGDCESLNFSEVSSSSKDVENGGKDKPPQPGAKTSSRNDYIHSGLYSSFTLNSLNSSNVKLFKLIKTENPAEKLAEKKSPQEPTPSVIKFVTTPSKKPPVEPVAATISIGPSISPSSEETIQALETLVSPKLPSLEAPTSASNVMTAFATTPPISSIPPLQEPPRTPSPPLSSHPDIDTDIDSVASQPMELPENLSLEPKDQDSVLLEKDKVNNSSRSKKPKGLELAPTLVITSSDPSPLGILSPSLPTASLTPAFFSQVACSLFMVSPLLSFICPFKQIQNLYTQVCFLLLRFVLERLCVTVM
How it was run: as §1

ETV2 = molecular target: T7, ETV2 (Homo sapiens, UniProt O00321 1-342)
T7 sequence: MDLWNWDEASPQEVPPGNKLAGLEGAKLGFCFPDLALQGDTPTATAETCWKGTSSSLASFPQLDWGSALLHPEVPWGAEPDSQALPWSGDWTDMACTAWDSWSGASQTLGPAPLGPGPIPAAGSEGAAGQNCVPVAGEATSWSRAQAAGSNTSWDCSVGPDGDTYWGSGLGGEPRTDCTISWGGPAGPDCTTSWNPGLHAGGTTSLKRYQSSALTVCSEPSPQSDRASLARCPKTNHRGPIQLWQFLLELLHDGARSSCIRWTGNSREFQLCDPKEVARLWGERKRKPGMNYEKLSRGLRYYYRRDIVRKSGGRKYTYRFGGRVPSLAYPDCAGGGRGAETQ
How it was run: as §1

ELF3 = molecular target: T8, ELF3 (Homo sapiens, UniProt P78545 1-371)
T8 sequence: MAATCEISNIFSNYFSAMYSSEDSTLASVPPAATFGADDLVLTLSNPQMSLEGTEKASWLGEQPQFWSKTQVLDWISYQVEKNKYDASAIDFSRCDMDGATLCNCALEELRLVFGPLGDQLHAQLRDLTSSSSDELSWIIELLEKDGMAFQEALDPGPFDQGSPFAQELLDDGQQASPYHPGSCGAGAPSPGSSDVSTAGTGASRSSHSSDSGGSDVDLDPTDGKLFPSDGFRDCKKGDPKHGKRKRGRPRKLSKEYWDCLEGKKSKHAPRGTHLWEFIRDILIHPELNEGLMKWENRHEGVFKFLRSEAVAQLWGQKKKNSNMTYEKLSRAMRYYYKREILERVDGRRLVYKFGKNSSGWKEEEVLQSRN
How it was run: as §1

CRX = CRX (Homo sapiens, UniProt O43186 1-299)
How it was run: as §1

ETV1 = ETV1 (Homo sapiens, UniProt P50549 1-477)
How it was run: as §1

ETV3L = molecular target: T9, ETV3L (Homo sapiens, UniProt Q6ZN32 1-361)
T9 sequence: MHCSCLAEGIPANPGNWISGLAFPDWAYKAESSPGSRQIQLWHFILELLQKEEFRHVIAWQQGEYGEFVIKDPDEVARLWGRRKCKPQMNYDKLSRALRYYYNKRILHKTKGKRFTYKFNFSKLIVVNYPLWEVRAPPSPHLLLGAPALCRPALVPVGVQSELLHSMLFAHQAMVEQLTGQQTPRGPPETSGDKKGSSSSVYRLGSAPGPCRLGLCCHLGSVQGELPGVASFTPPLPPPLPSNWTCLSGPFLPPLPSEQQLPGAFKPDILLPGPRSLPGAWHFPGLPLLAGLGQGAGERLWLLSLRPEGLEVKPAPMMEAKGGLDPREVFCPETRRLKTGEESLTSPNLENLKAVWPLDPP
How it was run: as §1

ETS2 = molecular target: T10, ETS2 (Homo sapiens, UniProt P15036 1-469)
T10 sequence: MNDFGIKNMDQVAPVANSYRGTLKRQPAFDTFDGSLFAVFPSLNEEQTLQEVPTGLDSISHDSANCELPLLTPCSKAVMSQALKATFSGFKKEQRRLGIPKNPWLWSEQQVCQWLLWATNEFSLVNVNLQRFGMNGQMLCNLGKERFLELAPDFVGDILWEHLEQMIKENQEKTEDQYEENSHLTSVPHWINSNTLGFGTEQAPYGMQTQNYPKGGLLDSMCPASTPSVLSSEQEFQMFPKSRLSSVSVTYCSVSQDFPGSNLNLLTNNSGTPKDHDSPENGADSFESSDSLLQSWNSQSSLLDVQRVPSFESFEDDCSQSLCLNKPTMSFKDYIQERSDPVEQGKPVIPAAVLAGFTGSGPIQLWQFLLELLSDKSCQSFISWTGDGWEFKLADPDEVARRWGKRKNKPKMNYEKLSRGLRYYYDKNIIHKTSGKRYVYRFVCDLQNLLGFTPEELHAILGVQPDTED
How it was run: as §1

SPDEF = molecular target: T11, SPDEF (Homo sapiens, UniProt O95238 1-335)
T11 sequence: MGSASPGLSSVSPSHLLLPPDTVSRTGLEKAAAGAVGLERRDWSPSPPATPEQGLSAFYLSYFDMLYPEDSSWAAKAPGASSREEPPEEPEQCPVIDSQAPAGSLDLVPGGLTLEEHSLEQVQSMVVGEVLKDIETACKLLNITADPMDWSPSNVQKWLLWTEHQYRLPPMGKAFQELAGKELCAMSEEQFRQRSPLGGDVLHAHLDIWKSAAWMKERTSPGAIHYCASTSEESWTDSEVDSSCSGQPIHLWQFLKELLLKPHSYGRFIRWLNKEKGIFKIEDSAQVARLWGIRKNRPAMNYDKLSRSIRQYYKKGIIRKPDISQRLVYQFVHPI
How it was run: as §1

ETV6 = ETV6 (Homo sapiens, UniProt P41212 1-452)
How it was run: as §1

Chain of ETV1 (P50549 whole entry): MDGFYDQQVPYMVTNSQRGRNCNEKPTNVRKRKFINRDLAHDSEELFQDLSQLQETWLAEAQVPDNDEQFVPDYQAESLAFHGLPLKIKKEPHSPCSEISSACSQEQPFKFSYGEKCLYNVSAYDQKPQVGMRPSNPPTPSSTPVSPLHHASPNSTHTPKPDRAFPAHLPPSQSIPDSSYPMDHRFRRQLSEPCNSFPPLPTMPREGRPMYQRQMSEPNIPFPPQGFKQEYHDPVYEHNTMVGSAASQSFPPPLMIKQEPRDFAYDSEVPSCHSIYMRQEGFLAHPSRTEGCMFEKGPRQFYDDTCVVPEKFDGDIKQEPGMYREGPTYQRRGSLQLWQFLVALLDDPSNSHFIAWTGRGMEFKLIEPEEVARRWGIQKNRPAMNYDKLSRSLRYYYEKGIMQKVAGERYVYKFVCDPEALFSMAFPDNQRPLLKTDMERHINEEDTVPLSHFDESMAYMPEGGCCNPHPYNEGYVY
Chain of CRX (O43186 whole entry): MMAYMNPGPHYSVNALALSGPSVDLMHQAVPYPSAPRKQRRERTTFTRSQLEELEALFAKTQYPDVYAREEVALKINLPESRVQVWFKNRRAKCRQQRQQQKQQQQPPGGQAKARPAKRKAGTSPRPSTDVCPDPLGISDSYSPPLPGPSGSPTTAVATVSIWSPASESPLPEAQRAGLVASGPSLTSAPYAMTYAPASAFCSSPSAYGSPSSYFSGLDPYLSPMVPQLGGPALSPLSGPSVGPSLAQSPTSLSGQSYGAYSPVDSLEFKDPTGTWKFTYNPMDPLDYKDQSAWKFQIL
Chain of SPIB (Q01892 whole entry): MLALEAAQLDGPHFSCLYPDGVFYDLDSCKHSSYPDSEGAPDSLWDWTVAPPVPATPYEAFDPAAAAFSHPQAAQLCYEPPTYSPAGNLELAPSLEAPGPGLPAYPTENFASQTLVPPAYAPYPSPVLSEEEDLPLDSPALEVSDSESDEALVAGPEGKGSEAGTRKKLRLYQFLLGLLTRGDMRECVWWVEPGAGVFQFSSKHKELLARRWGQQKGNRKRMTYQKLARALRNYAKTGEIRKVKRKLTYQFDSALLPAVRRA
Chain of ETV6 (P41212 whole entry): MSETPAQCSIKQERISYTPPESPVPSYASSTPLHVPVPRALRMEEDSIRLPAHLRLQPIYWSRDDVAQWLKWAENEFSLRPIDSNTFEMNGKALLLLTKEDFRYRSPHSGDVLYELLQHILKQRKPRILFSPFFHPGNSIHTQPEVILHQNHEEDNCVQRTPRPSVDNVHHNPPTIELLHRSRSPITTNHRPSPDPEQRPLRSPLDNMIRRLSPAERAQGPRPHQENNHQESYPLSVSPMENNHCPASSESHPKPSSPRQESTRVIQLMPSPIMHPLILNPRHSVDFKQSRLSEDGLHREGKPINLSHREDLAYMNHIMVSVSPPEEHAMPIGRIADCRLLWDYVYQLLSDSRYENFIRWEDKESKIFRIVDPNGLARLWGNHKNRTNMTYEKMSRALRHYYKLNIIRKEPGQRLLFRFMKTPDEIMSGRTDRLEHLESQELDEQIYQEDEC
Chain of ELF4 (Q99607 whole entry): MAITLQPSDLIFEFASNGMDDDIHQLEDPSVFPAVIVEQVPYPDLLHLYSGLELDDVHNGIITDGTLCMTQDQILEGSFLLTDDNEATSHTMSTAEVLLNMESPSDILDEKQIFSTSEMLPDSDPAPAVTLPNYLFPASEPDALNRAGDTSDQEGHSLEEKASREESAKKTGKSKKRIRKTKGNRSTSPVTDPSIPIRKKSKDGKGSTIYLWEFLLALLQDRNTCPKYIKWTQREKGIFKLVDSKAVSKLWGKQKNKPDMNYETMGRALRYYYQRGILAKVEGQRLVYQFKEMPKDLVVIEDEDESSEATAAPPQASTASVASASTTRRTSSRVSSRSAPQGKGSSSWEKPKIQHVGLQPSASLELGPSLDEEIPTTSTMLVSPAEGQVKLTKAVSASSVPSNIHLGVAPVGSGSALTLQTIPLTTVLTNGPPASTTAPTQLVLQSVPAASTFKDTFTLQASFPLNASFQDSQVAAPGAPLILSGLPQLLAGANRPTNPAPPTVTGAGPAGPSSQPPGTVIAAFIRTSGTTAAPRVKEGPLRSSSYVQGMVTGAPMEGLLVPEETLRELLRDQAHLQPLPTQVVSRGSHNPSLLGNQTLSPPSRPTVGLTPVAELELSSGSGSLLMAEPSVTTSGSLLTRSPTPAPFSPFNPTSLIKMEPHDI

## TCAGCC
FLI1
  binding signal: 1 fold enrichment (6-mer frequency, TF over GST control)
ELK1
  binding signal: 1.11 fold enrichment (6-mer frequency, TF over GST control)
GABPA
  binding signal: 1.06 fold enrichment (6-mer frequency, TF over GST control)
SPIB
  binding signal: 1.05 fold enrichment (6-mer frequency, TF over GST control)
ELK3
  binding signal: 1.13 fold enrichment (6-mer frequency, TF over GST control)
FEV
  binding signal: 1.04 fold enrichment (6-mer frequency, TF over GST control)
ELF4
  binding signal: 1.11 fold enrichment (6-mer frequency, TF over GST control)
ELK4
  binding signal: 1.02 fold enrichment (6-mer frequency, TF over GST control)
ETV2
  binding signal: 1.03 fold enrichment (6-mer frequency, TF over GST control)
ELF3
  binding signal: 1 fold enrichment (6-mer frequency, TF over GST control)
CRX
  binding signal: 1.17 fold enrichment (6-mer frequency, TF over GST control)
ETV1
  binding signal: 1.02 fold enrichment (6-mer frequency, TF over GST control)
ETV3L
  binding signal: 1.02 fold enrichment (6-mer frequency, TF over GST control)
ETS2
  binding signal: 1 fold enrichment (6-mer frequency, TF over GST control)
SPDEF
  binding signal: 1.03 fold enrichment (6-mer frequency, TF over GST control)
ETV6
  binding signal: 1.01 fold enrichment (6-mer frequency, TF over GST control)
